USP8 block: human USP8 deubiquitinase inhibition. P40818. purified USP8, Ub-rhodamine cleavage fluorescence, 30 min. inhibition, % at 20 µM. actives 4.2% (n = 47,000). AID 1645853
USP30 inh: human USP30 deubiquitinase inhibition; inhibition, % at 25 µM; Q70CQ3; actives 5.3% (n = 47,000); purified USP30, Ub-rhodamine cleavage fluorescence
USP17 inh: inhibitors of human USP17 deubiquitinase. A8MUK1. actives 6.5% (n = 47,000). inhibition, % at 50 µM. purified USP17, Ub-rhodamine cleavage fluorescence, 3 h
Numbers stand for hits; n = inactive; x = no result given. Most compounds without a hit are left out; they make up all but 12% or so of the library. Rule as the data show it: active = inhibition above about 30%; inactive = the rest.

SMILES	USP8 block	USP30 inh	USP17 inh
N[C@@H]1CC[C@H](O)[C@@H](N2CCc3ccccc3C2)[C@@H]1O	n	n	n
COc1ccc(Cl)cc1NC(=O)Nc1ccccc1N1CCCCC1	n	n	n
Cc1ccc(-n2ccn3cc(-c4ccc(Br)cc4)nc3c2=O)c(C)c1	n	n	n
CNc1nc2c(c(=O)n1C)CN(C(=O)Nc1cccc3ccccc13)CC2	90	n	71
CSc1cccc(C(=O)Nc2ccc(-c3nc4ccccc4[nH]3)cc2)c1	n	32.3	62.9
O=S1(=O)CCN(Cc2cccnc2)c2c(Oc3ccccc3)nc(F)c(Cl)c21	n	n	n
Cc1cccc(NC(=O)Nc2ccc(C)n(CC(=O)Nc3ccccc3)c2=O)c1	n	41.2	60.9
N=C1C(c2nc3ccccc3s2)=C(O)CN1Cc1ccc(F)cc1	33.3	n	50.7
Cc1ccc2[nH]c(=O)c(CN(Cc3cccnc3)C(=O)c3cccc(Cl)c3)cc2c1	n	50.6	n
Cc1cc(N2CCN(C)CC2)n2nc(CN3CCCCC3C)nc2n1 (configuration not stated)	n	n	39
NS(=O)(=O)c1ccc(CNC(=O)c2ccc(Cl)c(S(=O)(=O)Nc3cc(Cl)ccc3Cl)c2)cc1	n	n	n
CC(C)(C)OC(=O)N1CCC[C@H]1C(=O)N1CCC(C(=O)N[C@H](CC(N)=O)C(=O)O)(c2ccccc2)CC1	n	n	n
O=C(c1ccc2n[nH]nc2c1)N1CCCC(c2cnccn2)C1 (configuration not stated)	n	n	n
COc1ccc(S(=O)(=O)NCc2nnnn2-c2ccc(C)cc2)cc1C	n	n	n
CSc1nc2nc(C)c(C/C=C/c3ccccc3)c(=O)n2[nH]1	n	40	x
COc1ccc(NC(=O)c2cc(-c3ccncc3)n(-c3ccc(F)cc3)n2)cc1OC	n	n	n
Cc1nc(N2CCCCC2)ncc1-c1cc(=O)[nH]c(Nc2nc(C)c3ccccc3n2)n1	n	60	66
Cc1cccc([C@H]2C[C@@H](O)[C@@H](O)[C@@H]2NCc2ccccc2)c1	n	n	n
O=C(Nc1ccccc1)c1ccc(N2CCCC2)c([N+](=O)[O-])c1	n	n	n
Cc1c(C#N)c2ccccc2n1CC(=O)NC1CCCCCC1	n	n	n
O=C(NCc1ccco1)c1c2c(nc3ccccc13)-c1ccccc1CC2	55	n	n
C[C@]12CN(Cc3n[nH]nc3-c3ccccc3)C[C@H]1NC(=O)c1ccccc1C2=O	n	n	n
CC(C)n1c(=O)c2nscc2n(CC(=O)Nc2ccccc2)c1=O	n	n	n
O=C(Nc1c2c(nn1-c1ccc([N+](=O)[O-])cc1)CS(=O)(=O)C2)C1(c2ccc(Cl)cc2)CCCC1	n	n	n
CCc1nc(N2CCCC2=O)sc1C(=O)Nc1cccc(C(C)=O)c1	n	n	n
SMILES	USP8 block	USP30 inh	USP17 inh
Cc1ccccc1NC(=O)Cn1c(=O)n(-c2ccc(CC(=O)NCCc3ccccc3)cc2)c(=O)c2sccc21	84.3	n	n
CCCCN1Cc2sc(NC(=O)Nc3ccccc3F)nc2C1=O	n	n	33
Cc1nc(-c2ccccc2F)sc1C(=O)Nc1cccnc1	n	n	54
O=c1cc(CN2CCOCC2)nc2nc(NCc3ccccc3)[nH]n12	n	n	n
COc1cc(-c2nc(C(N)=O)c3[nH]c(=O)n(-c4ccc(C)cc4)c3n2)cc(OC)c1OC	n	45	75
CCC(=O)N1CC(C(=O)NC2CCN(C)CC2)[C@H](c2cccnc2)C1 (some centres not stated)	n	n	n
Cc1cccc(NS(=O)(=O)c2cc3[nH]c4c(c3cc2C)C(=O)CC(C)(C)C4)c1	n	n	36.4
Cc1ccc(S(=O)(=O)Nc2cc3c(cc2Cl)OCCO3)cc1	n	n	n
COc1cc(NC(=O)CSc2ncnc3scc(-c4ccccc4)c23)c(C(=O)O)cc1OC	n	n	n
COc1ccccc1NS(=O)(=O)c1cccc(C(=O)OCC(=O)NCc2ccc(Cl)cc2)c1	n	n	n
Nc1nc(N2CCN(c3ccc(Cl)cc3)CC2)c2[nH]cnc2n1	n	n	42
COc1cccc(CCN2C[C@H]3CCN(C(=O)C4CCC4)CC[C@H]3S2(=O)=O)c1	n	n	n
COc1cccc(-c2cccc([C@H]3C[C@@H](NC(C)=O)[C@@H]4CCCC[C@H]4O3)c2)c1	n	n	n
CCOC(=O)C1CCN(C(=O)c2[nH]nc3c2CCc2ccccc2-3)CC1	n	n	n
O=S(=O)(NCc1ccccn1)c1ccc(Cc2ncc(C(F)(F)F)cc2Cl)s1	n	n	n
CN1CC(=O)N(C2CCCNC2)Cc2c(NC3Cc4ccccc4C3)ncnc21 (configuration not stated)	67.9	n	n
CCOc1ccc(NC(=O)Cn2c(=O)n(CCC(=O)NCc3ccco3)c(=O)c3ccccc32)cc1	45	n	71
O=C1COc2ccc(Cl)cc2CN1Cc1ccccc1	n	n	n
O=S(=O)(Cc1noc(-c2ccccc2)n1)c1ccc(F)cc1	n	x	n
Cc1cc(/C=C2/C(=N)N3C=CSC3=NC2=O)c(C)n1-c1ccc2ccccc2c1	n	n	n
O=c1c(NCc2ccc(F)cc2)nccn1-c1ccc2c(c1)OCCO2	n	n	n
COc1ccc(CNc2ncc(C(=O)NCc3ccc(C)o3)c(C)n2)cc1	n	n	n
O=C(CCn1c(=O)c2ccccc2n(Cc2ccccc2F)c1=O)NCCc1ccccc1	n	n	n
Cc1ccc(NC(=O)Cn2c(Nc3cccc(C)c3)nc(C)cc2=O)cc1	n	57.9	35.8
N#Cc1ccc(Oc2nc(F)c(Cl)c3c2N(CC2CCCO2)CCS3(=O)=O)cc1 (configuration not stated)	71.1	n	46.6
SMILES	USP8 block	USP30 inh	USP17 inh
O=C(Nc1nc2ccc(F)cc2s1)c1cc(Cl)sc1Cl	70.1	n	n
CCOC(=O)C1CCCN(C(=O)COc2ccc3c(=O)c(Oc4ccccc4F)c(C)oc3c2)C1 (configuration not stated)	n	n	n
COc1ccc(NC(=O)C2[C@@H]3C(=O)N(c4ccc5c(c4)OCO5)C(=O)[C@@H]3[C@H]3c4ccccc4C=CN23)cc1 (some centres not stated)	55	n	n
Cc1ccc2[nH]c(=O)c(CN(Cc3cccnc3)S(=O)(=O)c3ccccc3)cc2c1	n	n	n
Cc1ccc2[nH]c(=O)c(CN(CC3CCCO3)S(C)(=O)=O)cc2c1 (configuration not stated)	n	n	n
CCOc1cc(C2C3=C(CC(c4ccc(C)cc4)CC3=O)Nc3ccccc3N2C(=O)C2CC2)ccc1OCc1ccc(Cl)cc1 (configuration not stated)	n	n	n
O=S(=O)(c1cccc(C(F)(F)F)c1)N1CCC(c2nc3ncccc3[nH]2)CC1	n	n	n
Cc1cn2c(=O)cc(COc3cccc(C(F)(F)F)c3)nc2s1	n	n	n
Cc1ccc(CNC(=O)CCn2cnc3c(-c4ccccc4)noc3c2=O)cc1	n	n	n
Cc1ccc(NC(=O)c2ccc(Nc3nnc(C)c4ccccc34)cc2)cc1	n	n	52
Cc1ccc(Nc2nc(N3CCCCC3)nc(N(c3ccccc3)c3ccccc3)n2)cc1	n	n	x
CCOc1cccc2c1OC(C)(C)[C@H]1CC3(CCN(C(=O)c4ccc(NC(C)=O)nc4)CC3)CO[C@H]21	n	n	n
COc1ccc(C(=O)COC(=O)/C=C/c2ccc(S(=O)(=O)Nc3cccc(S(N)(=O)=O)c3)cc2)cc1	n	n	n
O=C(CNc1ccc(Cl)cc1F)Nc1ccc(S(=O)(=O)N2CCCC2)cc1	n	n	n
COC(=O)c1ccccc1NC(=O)c1cnc2c(c1)c(=O)n(C)c(=O)n2-c1ccccc1	n	n	n

Source: PubChem
